{"source": "PubChem BioAssay (NCI)", "note": "About 83,000 compounds went through this panel and 20% of them were active in at least one assay; those are over-represented in the sample as a whole.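 Values shown are percent growth following 48 h exposure of cells in 96-well plates to a single concentration of compound; below 10 was considered active.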 Unmarked numbers belong to inactive results."}
{"tested_on": "BT-549 breast", "assay": "NCI-60 one-dose screen, 48 h (100 = growth as untreated, 0 = no growth, -100 = all killed)", "conditions": "10 µM unless noted", "units": {"growth": "%"}}
{"smiles": "O=C(CN1CCN(c2cc(=O)n(-c3ccccc3)c3ccccc23)CC1)Nc1nc(-c2ccccc2)cs1", "growth": 67.1}
{"smiles": "Cc1ccc(NC(=O)c2ccc(CN3CCOCC3)c(C(F)(F)F)c2)cc1Oc1ccc(-c2[nH]nc3ncnc(N)c23)cc1", "growth": 66.8}
{"smiles": "Cc1ccc(NC(=O)CNc2cc(C(N)=O)cc(F)c2C)c(Cl)c1", "growth": 102}
{"smiles": "COc1cc(C2N=C(NNc3ccccc3)NC(C)=C2C(C)=O)ccc1O", "note": "(stereo not drawn)", "growth": 123}
{"smiles": "CNc1ncc2cc(-c3ccc(-c4ncccc4F)cc3Cl)c(=O)n(CC3OCC(N)CO3)c2n1", "note": "(stereo not drawn)", "growth": 82.1}
{"smiles": "Nc1cc(-c2c[nH]c3ccc(Br)cc23)nc2cc(-c3c[nH]c4ccc(Br)cc34)nn12", "growth": 76.4}
{"smiles": "Cc1cc2ncc(-c3cc4ccccc4c(N4CCN(C)CC4)n3)nc2cc1C", "growth": 85.9}
{"smiles": "O=C(NCCn1ccnc1)c1ccc(-c2nc3ccc4[nH]ncc4c3c3c2CCCC3)cc1", "growth": 44.2}
{"smiles": "N#C/C(=C\\c1ccc(-c2ccc(Cl)cc2Cl)o1)c1ccc(F)cc1", "growth": 112}
{"smiles": "COc1cc(Nc2c(C#N)cnn3cc(-c4cnn(CC(C)(C)O)c4)cc23)ccc1Cl", "growth": 85.5}
{"smiles": "C=C(C=O)[C@@H]1CC[C@]2(CO)CC[C@]3(C)[C@H](CC[C@@H]4[C@@]5(C)CCCNC(C)(C)[C@@H]5CC[C@]43C)[C@@H]12", "growth": 74.3}
{"smiles": "CC/C(=C/c1cc(OC)ccc1O)c1ccc2cc(OC)ccc2[o+]1", "growth": 51.5}
{"smiles": "COc1c(N2CC3CCCNC3C2)c(F)cc2c(=O)c(C(=O)N/N=C/c3ccc4c(c3)OCO4)cn(C3CC3)c12", "note": "(stereo not drawn)", "growth": 94.9}
